High-throughput results (PubChem)
Sampled rows, rich in hits. Any-hit rate of the full collection: about 3.1%.
PPC-1+TRAIL kill: kills PPC-1 cancer cells in the presence of TRAIL; PPC-1 cells + TRAIL, ATPLite viability luminescence; cell killing (% activity), % at 4 µM or 5 µM; 220,000 compounds, 0.41% hits;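 active means cell killing above 50% in the first pass at 4 µM, then a duplicate retest at 5 µM averaging 50% or more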;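 further: plate controls were cells with TRAIL plus DMSO for no effect and medium-only wells lacking cells for full effect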
C8 TRAIL sens: sensitizes caspase-8 expressing cells to TRAIL; NB7+C8 cells + TRAIL, ATPlite viability luminescence; inhibition (viability loss, TRAIL sensitization), % at 10 µM; 360,000 compounds, 1% hits;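 active means compounds causing at least 50% loss of cell viability in the single-dose screen, relative to plate controls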
CF NFkB inh: cystic fibrosis NF-kB activation inhibition; KKLEB NF-kB-GFP reporter, PAF-induced, GFP fluorescence overnight; inhibition, % at 5 µM; 360,000 compounds, 0.86% hits; AID 588850;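 active means at least 50% inhibition at 5 µM, scaled per plate between neutral and stimulator controls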;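 further: PAF is a Pseudomonas aeruginosa culture filtrate used as stimulus; plate controls were PAF-stimulated DMSO wells for no effect and unstimulated DMSO wells for full effect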
Peg3 promoter: inhibitors of Peg3 promoter; HeLa PEG-Prom luciferase reporter, luminescence, overnight; inhibition, % at 20 µM; 360,000 compounds, 1.7% hits; AID 588405;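 active means inhibition of at least 50% at 20 µM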
HIF-2a block: inhibitors of HIF-2a | inhibition, % at 18.8 µM | 360,000 compounds, 0.72% hits | AID 624352 | 786-0 RCC cells HIF-2a reporter, luciferase luminescence, overnight;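 active means inhibition of the luminescence signal of 40% or more relative to plate controls, in a single-dose primary screen at 18.75 µM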
KKLEB cytotox: reduces viability of KKLEB cystic fibrosis airway cells | KKLEB CF airway cells viability, ATPlite luminescence, overnight; stronger effect = lower value; cells stimulated with P. aeruginosa culture filtrate | 360,000 compounds, 0.36% hits | activity change (cytotoxicity), % at 5 µM | AID 602141;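 active means corrected activity change at or below -50% at 5 µM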
Numbers without * were called inactive; nt = no result given; ! = repeats disagree.

SMILES | PPC-1+TRAIL kill | C8 TRAIL sens | CF NFkB inh | Peg3 promoter | HIF-2a block | KKLEB cytotox
Cc1cccc(N=C2NC(=O)/C(=C\c3cccs3)S2)c1 | 29 | -15 | 30 | -95 | -102 | -7
COc1cccc(/C=N/NC(=O)c2cc(-c3cccn3C)n[nH]2)c1O | 30 | 55* | 4 | 29 | -68 | -8
CCOC(=O)N1CCC(Nc2c(-c3ccc(C)c(C)c3)c(=O)c2=O)CC1 | -2 | 58* | 2 | 21 | 20 | 4
CCCCN(C(=O)c1cc(S(=O)(=O)N2CCOCC2)ccc1N1CCOCC1)c1ccccc1 | nt | 24 | -24 | 2 | 13 | 1
Brc1ccc2c(c1)-c1ccccc1C1=NCCN12 | nt | 38 | -177 | 87* | -56 | -6
Cc1[nH]nc(-c2cccnc2)c1N=NN(C)C | nt | 27 | 5 | 71* | 29 | -16
CC1(C)C(Cl)C(=O)C(C(=O)c2ccccc2)C(=O)C1Cl (stereo not drawn) | nt | -5 | -10 | 11 | 9 | 0
O=C(N/N=C(\c1ccccc1)c1ccccn1)c1ccccc1Cl | nt | 19 | 15 | 54* | 11 | -11
Cc1csc(NC(=O)/C=C/c2ccc3c(c2)OCO3)n1 | 57* | 71* | 0 | -335 | -2 | 4
c1ccc(-c2ncc3c(ccc4ccccc43)n2)cc1 | 78* | 84* | -15 | -81 | -35 | -54*
O=c1[nH]c(/C=C/c2ccccn2)nc2ccccc12 | nt | 30 | 5 | -129 | -200 | -12
COc1ccc(/C=C2\SC(=Nc3ccccc3OC)NC2=O)cc1 | nt | 35 | 56* | 24 | -51 | -8
COc1ccc(/C=C2\CC/C(=C\c3ccc(OC)c(OC)c3)C2=O)cc1OC | 39 | 64* | -17 | -122 | -121 | -41
CCN(CCn1cccn1)C(=O)C1CCC(=O)N(CCN2CCOCC2)C1 (stereo not drawn) | nt | -9 | 21 | 16 | 14 | -5
O=C(CCl)N(O)c1ccc(C=Cc2ccccc2)cc1 | nt | 51* | -32 | -162 | -191 | -16
CCOc1ccc(CSC(=N)N)cc1 | 8 | 6 | 10 | 6 | 7 | -4
O=C(COC(=O)c1cc(Cl)ccc1O)NCCC1=CCCCC1 | nt | -2 | -18 | 9 | 15 | 3
N/C(=N\N=C/c1ccc(Br)cc1)N/N=C\c1ccc(Br)cc1 | 14 | -8 | -38 | 102* | -17 | -2
CCN1Cc2c(/C=C/c3ccccc3)nc3ccc(OC)cc3c2N(c2cccc(Cl)c2)C1 | 1 | 42 | -7 | 101* | 17 | -17
c1ccc2[nH]c(CCCCc3nc4ccccc4[nH]3)nc2c1 | nt | -16 | -4 | 7 | 10 | 1
COc1ccc(-c2cc(C(=O)N3CCCCCC3)no2)cc1 | nt | 26 | 0 | -316 | -150 | -2
CCOC(=O)Cc1csc(NC(=O)/C=C/c2ccc(Cl)cc2)n1 | 14 | 55* | -13 | -129 | -84 | 4
CC12C=CC(=O)C=C1CCC1C2C(=O)C[C@@]2(C)C1CCC2(O)C(=O)CO (stereo partly drawn) | nt | 2 | 12 | -10 | 2 | 1
NC(=O)c1ccccc1N/C=C/C(=O)c1ccco1 | 19 | 12 | 5 | -295 | -210 | 0
Clc1nc2ccccc2cc1/C=N/Nc1nc2ccccc2[nH]1 | 37 | 83* | -19 | -179 | -163 | -43
SMILES | PPC-1+TRAIL kill | C8 TRAIL sens | CF NFkB inh | Peg3 promoter | HIF-2a block | KKLEB cytotox
O=[N+]([O-])c1ccc(S(=O)(=O)CC(CN2CCOCC2)N2CCOCC2)cc1 (stereo not drawn) | 10 | 0 | 10 | -3 | 4 | 0
O=C(NC1CCCCC1)C(c1ccncc1)N(Cc1ccccc1)C(=O)c1ccc(-c2ccccc2)[nH]1 (stereo not drawn) | -3 | 27 | 38 | 14 | -32 | -50*
CCN1CCc2c(sc(NC(=O)c3ccc(S(=O)(=O)N4CCCC4)cc3)c2C(=O)NC)C1 | nt | 13 | 4 | 65* | 29 | -3
COc1cc(C(=O)Nc2cc(S(=O)(=O)N3CCOCC3)ccc2N2CCOCC2)cc(OC)c1C | nt | -25 | 16 | -14 | 8 | -16
NC(CCc1ccccc1)c1csc(NC(=O)Nc2cccc(C(F)(F)F)c2)n1 (stereo not drawn) | nt | 39 | 16 | 95* | 6 | -6
Cc1cc(NC(=O)c2cccc(Br)c2)n[nH]1 | nt | 19 | 5 | 70* | -230 | 0
Cc1c(C(=O)N(Cc2ccccc2)C(C)C)oc2ccc(S(=O)(=O)N3CCOCC3)cc12 | nt | 30 | 19 | 51* | 25 | -4
O=C(NCc1ccccc1)c1onc(CS(=O)(=O)c2ccc(Cl)cc2)c1C(=O)NCc1ccccc1 | nt | 21 | -1 | 47 | 6 | -15
CC(=O)c1ccc(-c2cccc(-c3nc4ccccn4c3NC3CCCCC3)c2)cc1 | nt | 20 | 30 | 62* | -76 | -19
CC(C)(C)NCC(O)CON=C1c2ccccc2-c2ccccc21 (stereo not drawn) | -6 | 3 | -23 | 84* | 25 | -1
Clc1ccc(-c2csc3ncnc(Cl)c23)cc1 | -4 | 13 | 25 | 4 | -35 | -14
CCCCOc1ccc(CSC(=N)N)cc1Cl | 16 | 12 | -14 | 93* | -82 | -1
O=S(=O)(Nc1cccc2cccnc12)c1ccc(S(=O)(=O)N2CCCC2)cc1 | -7 | 11 | -13 | 50* | 7 | 14
C(=C\c1ccccc1)/CN1CCN(C(c2ccccc2)c2nnnn2C2CCCCC2)CC1 (stereo not drawn) | nt | 3 | -13 | 2 | -16 | -3
CCN(CC(=O)Nc1c(F)cccc1F)C(=O)C1CCN(c2ncnc3sc(C)c(C)c23)CC1 | nt | 20 | 3 | 25 | 28 | -2
C=C(C)c1cccc(C(C)(C)NC(=O)NNC(=O)c2ccccc2O)c1 | nt | 10 | -3 | 0 | 9 | 3
CCCN1C(=O)C(=O)c2cc(C)ccc21 | nt | 18 | -1 | -4 | 3 | 5
O=C(CNC(=O)N1CC(=O)Nc2ccccc21)Nc1ccc(F)c(Cl)c1 | nt | -12 | 5 | 6 | 12 | -5
CC(O)(CC(=O)CC(=O)c1ccccc1)c1ccccc1 (stereo not drawn) | nt | 4 | -10 | 52* | 3 | 0
N/C(=N\OC(=O)c1ccc(F)cc1)c1ccccc1 | 6 | 1 | -4 | -200 | -231 | -2
